# Bioassay records deposited in PubChem by several laboratories.
# The list is not random: actives were taken first. Their share in the collection is about 5.4%.
# SKKanGAS inh: S. pyogenes SKKanGAS growth inhibitors in kanamycin, primary screen, streptokinase expression inhibitor project, SKKanGAS strain, BacTiter-Glo luminescence. 6 h. inhibition, % at 7.5 µM. hit rate 1.3% among 300,000. AID 1662, 2009;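 active = mean replicate score, as percent of positive control median, at least 50; inconclusive = mean below 50 but one replicate at or above 50; inactive = mean and every replicate below 50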;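 note: strain carries kanamycin resistance gene driven by streptokinase promoter and grows in 40 µg/ml kanamycin; loss of luminescence reflects streptokinase promoter inhibition or plain growth inhibition; 0% = median of DMSO wells and 100% = positive control at its reference dose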
# Mdm2-MdmX inh: inhibitors of human Mdm2-MdmX association, primary screen, cell-based, luminescence, split luciferase, SaOS-2, uHTS; inhibition, % at 8 µM; hit rate 3% among 330,000; Protein Mdm4 (Homo sapiens) + E3 ubiquitin-protein ligase Mdm2 (Homo sapiens), …; SaOS-2 split-luciferase Mdm2/MdmX complementation; AID 485346, 2010;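 active = inhibition of at least 50% at 8 µM in the primary screen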
# CSC inhib: cancer stem cell viability inhibitors, primary screen, luminescence; hit rate 1.1% among 300,000; cancer stem cell-like cells viability; AID 2717, 2010; inhibition, % at 7.5 µM; in the data active = inhibition above about 75%; inconclusive = no clear call, values can overlap the other calls; tested in HMLE shEcad cells
# Calb FLC: C. albicans growth inhibition with fluconazole, primary screen, CaCi-2 strain, Alamar Blue fluorescence | C. albicans CaCi-2 (fluconazole-resistant clinical isolate) + fluconazole, 48 h | growth inhibition, % (test concentration not listed) | hit rate 0.57% among 300,000 | AID 1979, 2009;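 active = growth inhibition above about 58% in most replicates, limit read from the data, passing the limit was not always enough; inconclusive = exactly half the replicates above a set limit; inactive = most replicates below a set limit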;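 note: all wells also contain fluconazole at 8 µg/ml as a sub-toxic cotreatment; 0% = median of DMSO wells and 100% = median of geldanamycin control wells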
# MPTP inh: mitochondrial permeability transition pore inhibitors, primary screen, biochemical, isolated mouse mitochondria, absorbance | Ca2+ swelling absorbance, 30 min | inhibition, % at 10 µM | hit rate 1.4% among 360,000;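 active = inhibition of 50% or more, scaled per plate between neutral and stimulator controls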;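 note: 0% = DMSO wells given calcium and 100% = 1 mM EGTA wells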
# Beta cell apopt: inhibitors of cytokine-induced beta cell apoptosis, primary screen, luminescence | hit rate 0.8% among 300,000 | INS-1E cytokine-induced death, ATP luminescence, 48 h; percent of positive-control rescue, neutral wells zero | protection from apoptosis, % (no concentration beside the values) | AID 435005, 2010;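 active = Every replicate reaches about 75%, or at least half do and their mean reaches it too, limit read from the data; inconclusive = At least half of replicates reach the limit but their mean does not; inactive = Under half of replicates reach the limit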;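 note: 0% = cytokine-treated negative control wells and 100% = positive control rescue; higher means more ATP so stronger rescue from cytokine killing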
# Mdm2-MdmX conf: Mdm2-MdmX complex disruptors, retested hits, confirmation, luminescence, single concentration | AID 489028, 2010 | shares compounds with Mdm2-MdmX inh | Mdm2-MdmX binding, luminescent assay | inhibition, % at 8 µM | hit rate 55% among 10,000; in the data active = inhibition above about 40%
# FLuc counter: full-length luciferase signal inhibition, confirmation, counter-screen for Mdm2/MdmX interaction inhibitor project, cell-based, single concentration, SaOS-2 | shares compounds with Mdm2-MdmX inh | SaOS-2 full-length luciferase counterscreen, luminescence | inhibition, % at 8 µM | hit rate 77% among 6,200;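 active = mean inhibition at 8 µM reaching about 37%, which flags the compound as non-specific, limit read from the data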;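 note: p53-null SaOS-2 cells with luciferase driven by a doxycycline-inducible promoter; compound on cells about two nights before reading with doxycycline added after day one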
# * = called active by the depositor; ? = inconclusive; nt = no result shown.
SMILES,SKKanGAS inh,Mdm2-MdmX inh,CSC inhib,Calb FLC,MPTP inh,Beta cell apopt,Mdm2-MdmX conf,FLuc counter
O=C1CN(C(=O)c2ccccc2)c2ccccc2N1,4,-7,9,5,-1,-7,nt,nt
O=C(Nc1ccc(-c2nc3ccc(NC(=O)c4cccs4)cc3[nH]2)cc1)c1cccs1,0,95*,102*,-3,3,24,47*,34
O=C1CC(c2cccc(Cl)c2)c2cc3c(cc2N1)CCC3 (stereo unspecified),-6,54*,nt,10,2,nt,58*,64*
CCC[C@H](CN[C@@H](CNC)[C@H](C)CC)NCCc1cc(C(F)(F)F)cc(C(F)(F)F)c1,51*,97*,59,-37,10,17,100*,52*
O=C(Nc1nc2c(s1)CCCC2)c1cccs1,nt,-126,25,nt,12,20,nt,nt
O=C(C1=C[C@@H](c2ccccc2)C[C@@H](OCc2ccc(CO)cc2)O1)N1CCN(Cc2ccc3c(c2)OCO3)CC1,23,52*,45,-14,-1,6,48*,69*
Cc1cc(C)cc(NC(=O)C2CCN(c3cnccn3)CC2)c1,14,21,-14,-5,0,-3,nt,nt
COc1ccc(C(=O)Nc2ccc(NC(=O)c3ccccc3)cc2)cc1S(=O)(=O)N1CCOCC1,-1,86*,-6,2,0,6,-5,nt
COC(=O)c1ccc(C(=O)NC2CCCc3c2cnn3-c2cc(F)cc(F)c2)nc1 (stereo unspecified),4,58*,-7,-5,1,2,50*,57*
Cc1noc(C)c1C(=O)Nc1cc(S(=O)(=O)N2CCCCC2)ccc1N(C)C,nt,-22,nt,nt,0,nt,nt,nt
CC1(C)CC(=O)C=C(NC2=CC3OC(c4ccccc4)OCC3OC2=O)C1 (stereo unspecified),-2,70*,14,-9,3,-40,34,54*
O=C1N/C(=C/c2cccs2)C(=O)N1Cc1ccc(Br)cc1,-3,54*,-11,-5,0,6,8,nt
CCOc1nc(N=C(N)N)nc2c(C)cccc12,-2,56*,-16,46,3,48,30,nt
CCOc1ccc(-c2nn(-c3ccccc3)cc2/C=C2\SC(N)=NC2=O)cc1C,10,67*,33,3,0,10,22,nt
O=C(/C=C/c1cccs1)c1cc(Br)ccc1OC(=O)N1CCOCC1,0,53*,-10,8,0,5,17,nt
COc1ccc2c(C(=O)CCl)c[nH]c2c1,2,57*,-3,62,3,-35,53*,24
COCCNC(=O)C(=O)N/N=C(\C)CC(=O)Nc1ccc(Cl)cc1Cl,-9,-7,-4,-10,0,0,nt,nt
CCOc1ccc(Nc2nc(N)nc(CCl)n2)cc1,0,98*,-2,4,1,41,98*,57*
COc1ccccc1N1CCN(c2nc3ccccc3nc2C(C#N)C(=O)OC(C)C)CC1 (stereo unspecified),25,17,8,12,2,10,nt,nt
N#Cc1ccc[n+](CC(=O)c2ccc(Cl)cc2)c1,1,15,-6,10,1,22,nt,nt
COc1ccccc1C(=O)NNC(=O)CCCN1C(=O)/C(=C/c2cccs2)SC1=S,4,72*,13,-9,3,-8,77*,63*
O=C(CNC(=O)c1ccc2c(c1)OCO2)N/N=C/c1cc(Br)ccc1O,61*,52*,nt,0,1,81*,58*,47*
